# Measured values taken from PubChem BioAssay (EPA / NIEHS).
# The source made the active and inactive calls. Rule for the calls: active = hit-call score of the fitted dose curve at least 0.9, where 1 is the maximum; inactive = score below 0.9.
# Read-out: MYC, MYC (gene 4609)
# Assay: LTEA_HepaRG_MYC: Life Technologies and Expression Analysis (LTEA) Assay for MYC using HepaRG (AID 2283518)
# Details: mRNA level, 48 h; actives raise or lower the signal
# Protocol: LTEA_HepaRG is a cell based, multiplexed-readout assay that uses HepaRG, a human liver cell line, with measurements taken at 48 hours after chemical dosing on a 96-well plate.LTEA_HepaRG_MYC is one of 102 assay component(s) measured in the LTEA HepaRG cell culture assay. It is a marker of Cell proliferation, survival, death.Data from the assay component LTEA_HepaRG_MYC was analyzed into 1 endpoint. This assay endpoint, LTEA_HepaRG_MYC, was analyzed with bidirectional fitting relative to DMSO as the negative control and baseline of activity. Using a type of inducible reporter, measures of mRNA induction for gain or loss-of-signal activity can be used to understand regulation of transcription factor activity. To generalize the intended target to other relatable targets, this assay endpoint is annotated to the dna binding intended target family, where the subfamily is basic helix-loop-helix leucine zipper.
# A total of 1060 chemcials from the ToxCast library were tested in eight-point concentration-response experiments. Cell culture and cytotoxicity assays were conducted at Thermo Fisher Scientific's Custom Services facility (Madison, WI). A single lot of human HepaRG cells (Thermo Fisher Scientific, Frederick, MD) was used for the cell culture experiments. 96-well format collagen type I coated plates of human HepaRG cells were prepared using established methods. Briefly, cryopreserved HepaRG cells were thawed, plated at a density of approximately 100,000 cells/well in HepaRG Thaw, Plate, and General Purpose media (HPRG770, Thermo Fisher Scientific), and incubated for 48 hours. 0.5% DMSO was selected as vehicle control to balance the requisite need of DMSO in HepaRG cultures to maintain differentiation (for example, baseline metabolism, proportions of hepatocytes vs. cholangiocytes), while enabling further hepatic receptor pathway activation (for example, PXR and CAR) in response to chemical exposure. 48 hours after plating, the culture medium was replaced with HepaRG Serum-Free Incudtion Media. Cells were exposed to each test chemical in duplicate and maintained in CO2 incubators for another 48 hours. Chemical plates were thawed to room temperature and 200x concentrations of treatment groups were prepared. 8-point conentration-reponse curves were made with the highest exposure at 100 uM, followed by half-log dilutions, all in 0.5% DMSO. Each test plate contained variouse controls, induction positive controls (1mM phenobarbital), cytotoxicity positive controls ([…] aflatoxin B1), vehicle controls (0.5% DMSO), and total lysis controls (0.5% DMSO). Cell morphology images were taken using an Essen IncuCyte FLR automated microscope, with six 96-well plates imaged in about 24 minutes. Images were captured and exported and JPEG files. Spent culture media was transfered to black-well plates for the LDH assay, and remaining media was sorted at -80 C for later use. Cells were treated with RLT buffer and frozen until shipped for gene expression analysis. Total RNA was isolated from the cell suspension in 75 uL of Buffer RLT (Qiagen, Germantown, MD 20874) by Quintiles/Expression Analysis (Durham, NC) using a custom isolation procedure. Total RNA from each plate well was transferred to a preamplification plate. Fluidigm's 96.96 Dynamic ArrayTM (Fluidigm, Amsterdam, the Netherlands) technology was used for gene expression analyses by quantitative reverse transcription polymerase chain reaction (qRT-PCR, performed by Quintiles/Expression Analysis, Durham, NC)89. Standard TaqManTM Assays (Applied Biosystems/ThermoFisher Scientific, Foster City, CA) were used to assess the expression of 93 genes selected based on their selectivity and sensitivity to important hepatic receptors known to be modulated by environmental chemicals; importance in human hepatocyte functionality; and hepatotoxicity. […]
Structure (SMILES),outcome,AC50
COc1cc(C=O)ccc1O,inactive,
Cc1c(C(=O)O)c(O)cc2c1C(=O)c1c(O)c([C@@H]3O[C@H](CO)[C@@H](O)[C@H](O)[C@H]3O)c(O)c(O)c1C2=O,inactive,
CCCCCCOCCO,inactive,
C=CCOC(=O)c1ccccc1C(=O)OCC=C,inactive,
Nc1ccc(S(=O)(=O)c2ccc(N)cc2)cc1,inactive,
CCc1c(C(=O)NN2CCCCC2)nn(-c2ccc(Cl)cc2Cl)c1-c1ccc(Br)cc1,,50 µM (active)
CNCc1cc(F)ccc1Oc1ccc(Cl)c(Cl)c1,,78.9 µM (active)
CCCCc1ccc2c(n1)[C@@H](c1ccc(OC)cc1C[C@H](C)C(=O)O)[C@H](C(=O)O)[C@H]2c1ccc2c(c1)OCO2,inactive,
CCCCCCCCCCCCCO,inactive,
CCCCOC(=O)CCCCCCCCC(=O)OCCCC,inactive,
NS(=O)(=O)c1cc2c(cc1Cl)NCNS2(=O)=O,inactive,
CCCCCCC(=O)OCC,inactive,
CCCCCCCCCCCC(=O)OC,inactive,
NCC1(Cc2noc(=O)[nH]2)CCCCC1,inactive,
CCCCCCCCCCO,inactive,
Cc1cc(=O)[nH]c(=S)[nH]1,inactive,
CCCCCCCC=O,inactive,
CCCCCC(=O)O,inactive,
CC=Cc1ccc(O)c(OC)c1,inactive,
C=CCc1ccc(O)c(OC)c1,inactive,

Structure (SMILES),outcome,AC50
COCCOCCOC,,0.966 µM (active)
COC(=O)c1ccc(O)cc1,inactive,
Cc1ccc(Cl)cc1,inactive,
Oc1ccc2c(c1)OC[C@@H](N1CCC(O)(c3ccc(F)cc3)CC1)[C@H]2O,inactive,
FC(F)(F)C(F)(F)C(F)(F)C(F)(F)C(F)(F)C(F)(F)CCI,inactive,
Clc1cc(Cl)c(Cl)cc1Cl,inactive,
CCCCCCCCCCC,inactive,
Cc1cc(NC(=O)C(=O)O)cc(C)c1Oc1ccc(O)c2c1CCC2,inactive,
CCCCCCCCCCCCCCCC,inactive,
NC(=O)Cn1c(=O)cc(CCN2CCN(c3nccc4sccc34)CC2)c2ccc(F)cc21,inactive,
O=[N+]([O-])C(CO)(CO)CO,inactive,
Cc1ccc2ncccc2c1,inactive,
Cc1oc(-c2ccccc2)nc1CCOc1cccc2c1ccn2CCC(=O)O,,81.9 µM (active)
CNC(=O)[C@H]1O[C@@H](n2cnc3c(NCc4cc(Cl)ccc4OCc4cc(C)no4)ncnc32)[C@H](O)[C@@H]1N,inactive,
Cc1cccc(Nc2cc(Cl)nc(SCC(=O)O)n2)c1C,inactive,
CC1(C)NC(=O)NC1=O,inactive,
Nc1ccccc1N,,7.08 µM (active)
O=c1[nH]cc(F)c(=O)[nH]1,inactive,
Cc1nc(-c2ccc3c(c2)CCN(CCC2CCC(NC(=O)/C=C/c4ccc(F)cc4)CC2)CC3)no1 (stereo not given),inactive,
O=C(O)CCCCC(=O)O,inactive,
